This note sets out measurements from PubChem BioAssay (NCI).

SMILES strings stand for the structures. The panel holds about 83,000 compounds, 20% with a hit somewhere; the sample as a whole holds those more often.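 For each line, cells grew in 96-well plates with the test compound present at a single concentration for 48 hours.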 Activity calls are given as the source filed them.

The experiment concerns OVCAR-5 ovarian. The experiment in a line: NCI-60 one-dose screen, 48 h (100 = growth as untreated, 0 = no growth, -100 = all killed). As to conditions: 10 µM unless noted. As for the experimental part:
Growth inhibition of the OVCAR-5 human tumor cell line is measured as a screen for anti-cancer activity. Cells are grown in 96 well plates and exposed to the test compound for 48 hours. Compounds are tested at a single concentration, which is 10^-5 M for most compounds. The reported endpoint is percent growth (GI% or GIPRCNT), where numbers from 0 - 100% represent growth inhibition, and numbers from -100% - 0 represent cell death. For example, a value of 40 represents 60% growth inhibition. A value of 0 means no net growth occurred over the course of the experiment. A value of -40 indicates 40% of cells at the beginning of the experiment died by the end of the experiment. A value of -100 means all cells are dead at the end of the experiment.
NCI-60 Human Tumor Cell Lines Screen was performed using the standard one-dose NCI protocol, which is described in more detail at https://dtp.cancer.gov/discovery_development/nci-60/default.htm.
Compounds with GIPRCNT values below 10 were considered active. Activity score was based on GIPRCNT using the following formula: […]
Score is 0 for GIPRCNT values of 100 or above, 50 for GIPRCNT values of 0, and 100 for GIPRCNT values of -100.
As for `COC(c1ccccc1)C(Br)C(=O)c1ccccc1` (stereo not given), the growth is 108% (inactive).
Next, `COc1ccc2cnc(N)c(C#Cc3cc(C(=O)Nc4ccc(CN5CCN(C)CC5)c(C(F)(F)F)c4)cnc3C)c2c1`: -39.3% (active).
Next, `FC(F)(F)c1cccc(-c2[nH]ncc2-c2nnnn2-c2ccccc2)c1`: 69.6% (inactive); `O=C1C(Cl)=C(Nc2ccc(Nc3ccccc3)c(NC3=C(Cl)C(=O)c4ccccc4C3=O)c2)C(=O)c2ccccc21`: 141% (inactive).
On to `O=C(Cc1ccccc1[N+](=O)[O-])c1ccc2c(c1)OCO2`, for which the growth was 104% (inactive).
Next, `Cc1ccc(S(=O)(=O)N/N=C2\CC3CCC2C3)cc1` (stereo not given): 98.9% (inactive); `CC(=O)Nc1ccc(CC#N)cc1Br`: 109% (inactive).
Next, `COC(=O)/C(Br)=C/c1c[nH]c2ccc(Br)cc12`: 72.3% (inactive).
On to `O=C(Nc1ccc(Cl)cn1)C1(c2ccccc2)CCCCC1`, for which the growth is 102% (inactive).
To `COc1ccc(-c2nc(SCC(C)C)nc(Nc3ccccc3)c2C#N)cc1` belongs 103% (inactive); to `CC1=C(C)C[C@]2(C(=O)O[C@H]3CCCC[C@@H]32)[S@](=O)C1`, 114% (inactive); to `NCCCOc1cc(Cl)ccc1NC(=O)c1cc2ccccc2cc1OCCCN`, -72.3% (active).
To `C=C(NC(=O)[C@H](C(C)C)N(C)c1cccc2[nH]ccc12)C(=O)OC` belongs 101% (inactive).
Next, `COC(=O)C(C)[C@H]1CC[C@@H]2[C@]1(C)CC=C1[C@]23C=C[C@]2(C[C@@H](OC(C)=O)CC[C@]12C)C(C(=O)OC)C3C(=O)OC` (stereo not given in full): 109% (inactive).
For the compound `CCCCCCNC(=O)Oc1ccc(/C(=C(/C)Cc2ccc(OC)cc2)c2ccc(OCCN(C)C)cc2)cc1`, the growth is 90.3% (inactive).
To `CCOC(=O)c1cc(-c2ccc(OC)cc2)[nH]c1NNC(=O)CCOC` belongs 100% (inactive); to `COc1ccc(Cn2cc3c(c2-c2ccccc2)CCc2cnoc2-3)cc1OC`, 75.6% (inactive).
Next, `COc1cc(/C=C/C(=O)c2ccc(F)cc2)ccc1OCCCCOc1cc2c(cc1OC)C(=O)N1CCCC1C=N2` (stereo not given): -4.68% (active).
Next, `CSC1=Nc2c(c(C)c(-c3ccccc3)n2CCCCl)C2=NC(=O)CN12`: 86.2% (inactive); `Cc1cc(CSc2ccc(Cl)cc2)ccc1N`: 99.6% (inactive).
Turning to `O=C(N/N=C\c1ccc(Cl)cc1)C(=O)N/N=C\c1ccc(Cl)cc1`, the growth was 105% (inactive).
`O=C1CSC(c2ccccc2Cl)N1c1nnc(-c2ccncc2)o1` (stereo not given): the growth was 94.1% (inactive).
Next, `COc1ccc(-c2cn3ccnc3c(-c3ccc4ncn(C5CCCCC5)c4c3)n2)cc1`: 41.2% (inactive); `N=C(N)c1ccc(-c2ccc(-c3ccc(F)cc3)s2)cc1`: -87.4% (active).
Next, `O=C(Nc1ccc(-n2cc(-c3ccncc3)c(-c3ccc(Cl)c(O)c3)n2)cc1)c1ccc(Cl)c(Cl)c1`: 56.5% (inactive); `CCOC(=O)CCCCCCCCC(=O)OCC`: 112% (inactive).
To `O=C(/C=C1\C(=O)N(Cc2ccc([N+](=O)[O-])cc2)c2ccccc21)c1ccc(OCCN2CCCC2)cc1` belongs 77.3% (inactive); to `CC(=O)Nc1nc(C)c(C(=O)N/N=C/N2CCOCC2)s1`, 106% (inactive).
`Cc1ncc(C(=O)Nc2ccc(CN3CCN(C)CC3)c(C(F)(F)F)c2)cc1C#Cc1c(N)ncc2ccc(F)cc12`: the growth was -45.3% (active).
Take `CC1(C)Oc2cc3oc(=O)ccc3cc2C[C@@H]1OCCOS(=O)(=O)c1ccc(C#N)cc1`: the growth is 97.9% (inactive).
To `COc1cc(-c2nc3c(c(C)nc4c3nnn4-c3ccccc3)c(=O)o2)cc(OC)c1OC` belongs 103% (inactive).
Next, `c1ccc2[nH]c(-c3ccc(OCCCCCOc4ccc(-c5nc6ccccc6[nH]5)cc4)cc3)nc2c1`: 16.1% (inactive); `CCOC(=O)C1C(=O)C(=O)N(C(C)C)C1C(=O)OCC` (stereo not given): 92.9% (inactive).
Next, `COc1cccc(-c2cc(-c3cc4ccccc4oc3=O)nc(N)n2)c1`: 98.2% (inactive); `COc1ccc2sc(-n3nc4nc5n(c(=O)c4c3N)-c3ccccc3Sc3ccccc3-5)nc2c1`: 126% (inactive).
In the case of `CCCCN(CCCC)CC(O)CN(CC)CC` (stereo not given), the growth is 95.3% (inactive).
To `Cc1nc(NC(=S)Nc2ccc(F)cc2)sc1C(=O)NNC(=S)Nc1ccc(F)cc1` belongs 86.3% (inactive); to `COc1cc2ncnc(-n3ncc4cc(NC(=O)Nc5ccc(Cl)c(Cl)c5)ccc43)c2cc1OC`, -33.1% (active).
With `CCCCCCCCCC[N+](C)(C)C`, the growth is 9.16% (active).
Regarding `COc1cc2c(c(OC)c1OC)C(=O)CC(c1cccc(C(=O)Nc3cccc(Br)c3)c1)O2` (stereo not given), the growth is 95.7% (inactive).
